We go through 98 compounds from PubChem BioAssay AID1259374 (The Scripps Research Institute Molecular Screening Center, 2018).

The whole screen tested about 650,000 compounds, of which about 5,900 (0.91%) were called active. Many of the other results were omitted from the sample, so actives are more common in it than they were. A number with no mark means an inactive call. Rule as the data show it: active = inhibition above about 50%; inactive = the rest.

Sequence of Microphthalmia-associated transcription factor (Homo sapiens) (O75030 whole entry, looked up): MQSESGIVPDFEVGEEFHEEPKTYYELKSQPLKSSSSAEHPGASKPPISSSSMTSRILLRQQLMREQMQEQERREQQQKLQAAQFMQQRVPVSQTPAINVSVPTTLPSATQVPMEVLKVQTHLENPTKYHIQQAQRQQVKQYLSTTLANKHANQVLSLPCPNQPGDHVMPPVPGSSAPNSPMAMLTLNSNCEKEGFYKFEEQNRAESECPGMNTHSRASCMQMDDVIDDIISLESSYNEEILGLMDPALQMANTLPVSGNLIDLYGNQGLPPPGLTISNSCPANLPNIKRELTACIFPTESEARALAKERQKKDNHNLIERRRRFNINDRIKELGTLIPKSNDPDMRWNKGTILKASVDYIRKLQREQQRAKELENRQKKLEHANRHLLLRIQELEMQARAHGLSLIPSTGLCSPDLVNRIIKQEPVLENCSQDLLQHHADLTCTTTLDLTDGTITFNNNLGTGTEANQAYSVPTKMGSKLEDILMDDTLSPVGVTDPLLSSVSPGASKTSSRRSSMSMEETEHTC

The test has as its target Microphthalmia-associated transcription factor (Homo sapiens) (UniProt O75030). The experiment in a line: MITF inhibitors, primary screen, biochemical, AlphaScreen, human (AID 1259374).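 Also: 0% = vehicle wells with protein.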 To be noted: AlphaScreen MITF homodimerization, bead proximity signal; at 2.6 µM; hits give high values. (In general: Bead proximity is the source of the signal in Alpha formats.)
By inhibition is commonly meant the change of the read-out against control, counted positive when it falls. For the compound `CCC(C)(C)C(=O)N1CCN(Cc2ccc3c(c2)OCO3)CC1`, the inhibition is 9.89%.

For `COc1ccc(S(=O)(=O)N(C)CC(=O)Nc2ccc(F)cc2F)cc1OC`, the inhibition was -13.8%.

In the case of `COc1ccc(OC(=O)COc2ccc(Br)cc2)cc1`, the inhibition is 1.98%.

For the compound `COc1ccc(S(=O)(=O)N2CCN(Cc3ccccc3Cl)CC2)cc1`, the inhibition was 8.12%.

Consider `Cc1nc2ccccc2n1CCc1noc(COc2ccccc2)n1`, for which the inhibition was 9.51%.

Regarding `CCCn1c(=O)c(C(=O)NCc2ccc(Cl)cc2)c(O)c2ccccc21`, the inhibition is 13.8%.

On to `C1=CC2CC1CC2CN1CCN(Cc2c[nH]c3ccccc23)CC1` (stereo not drawn), for which the inhibition was 64.4% (active).

Take `O=C(CSc1nnc2ncccn12)N1CCN(c2ccccc2F)CC1`: the inhibition is -5.77%.

Consider `COc1cc(CN2CCN(c3ccccc3OC)CC2)cc(OC)c1`, for which the inhibition was 10.9%.

Regarding `N#C/C(=C\c1ccc(-c2ccc(F)cc2)o1)C(=O)O`, the inhibition was 9.25%.

On to `COCCOC(=O)c1sc(=S)n(CCOC)c1N`, for which the inhibition was -3.44%.

As for `Cc1cc(S(=O)(=O)Nc2ccc3c(c2)OCCO3)ccc1-n1cnnn1`, the inhibition is 53% (active).

As for `CCCCCCOC(=O)c1cc(C(=O)OCCCCCC)c(C)nc1C`, the inhibition was 55.6% (active).

Regarding `O=C(Nc1ccc(N2CCC(NCc3ccc4c(c3)OCO4)CC2)cc1)C1CCCC1`, the inhibition was -10.3%.

For the compound `O=C(COc1ccc([N+](=O)[O-])cc1)Nc1ccc(Cl)cc1`, the inhibition is 12.6%.

`O=C(Nc1ccc(F)cc1F)c1cc([N+](=O)[O-])ccc1Cl`: the inhibition is -3.07%.

In the case of `CCOc1ccc(CN2CCCC(C(=O)N(C)Cc3ccccc3)C2)cc1` (stereo not drawn), the inhibition is 45.6%.

For `Clc1cccc(N2CCN(Cc3cccnc3)CC2)c1`, the inhibition is 49.8%.

Regarding `COc1ccc(S(=O)(=O)NCc2ccccc2OC)cc1Br`, the inhibition is 9.71%.

For the compound `Cc1cccc(N2C(=O)NC(=O)/C(=C\c3ccc(I)o3)C2=O)c1C`, the inhibition was 57.8% (active).

Consider `CCOC(=O)c1cccc(NC(=O)COc2ccccc2Br)c1`, for which the inhibition was 8.75%.

As to `COc1cc(CN2CCN(Cc3ccc(OC)c(OC)c3)CC2)cc(OC)c1`, the inhibition is 71.4% (active).

Turning to `CCOC(=O)c1c(NC(=O)C(C)Sc2nnc(CNC(=O)c3ccc(C)c([N+](=O)[O-])c3)n2CCc2ccccc2)sc2c1CCC2` (stereo not drawn), the inhibition was -9.22%.

As for `CCNc1nc(OC)cc(OC)n1`, the inhibition is -5.7%.

Consider `Cn1cnnc1SCC(=O)N1CCN(c2ccccc2)CC1`, for which the inhibition is 1.28%.

`CCNc1nc(NC(C)C)nc(OCCOC(C)=O)n1`: the inhibition is -3.21%.

In the case of `COc1ccc(NC(=O)C2(N(C)C(=O)Cn3nnnc3N)CCCCC2)cc1`, the inhibition is 5.13%.

Regarding `COc1cc(CN2CCN(C(=O)C(c3ccccc3)c3ccccc3)CC2)cc(OC)c1OC`, the inhibition was 53.1% (active).

For the compound `COc1ccccc1-c1nnc(SCCN2CCOCC2)n1C`, the inhibition was 0.66%.

With `Cc1ccc(-c2nc(C#N)c(NCCCn3ccnc3)o2)cc1`, the inhibition is -5.46%.

In the case of `O=C(c1ccc2c(c1)OCO2)N1CCCCC1c1nc2ccccc2[nH]1` (stereo not drawn), the inhibition is 10.6%.

Turning to `COc1ccc(C2C(C(C)=O)=C(C)N=c3s/c(=C\c4cc(C)n(-c5ccc(Cl)cc5)c4C)c(=O)n32)c(OC)c1` (stereo not drawn), the inhibition was 0.25%.

For `COC(=O)c1sc2nc(C)[nH]c(=O)c2c1C`, the inhibition was -2%.

As to `O=[N+]([O-])c1cccc(C(c2nnnn2-c2cccc(Cl)c2)N2CCCCC2)c1` (stereo not drawn), the inhibition was 7.91%.

Consider `CN(C)/N=C/C=C1\CCC/C(=C\C=N\N(C)C)C1=O`, for which the inhibition is 17.4%.

Regarding `CCOC(=O)N1CCC(N(CCOC)C(=S)Nc2ccccc2F)CC1`, the inhibition was -9.05%.

Turning to `CC(CCn1cccn1)NC(=O)CCc1nnc(-c2ccccc2)o1` (stereo not drawn), the inhibition is 1.03%.

`O=C(O)CN1C(=O)/C(=C/c2cccc([N+](=O)[O-])c2)SC1=S`: the inhibition was 4.75%.

For the compound `C/C(N)=C(/C#N)C(=O)CSc1cccc[n+]1[O-]`, the inhibition is -1.32%.

As for `COc1ccc(CN2CCN(C(=O)c3cccc(Cl)c3)CC2)cc1OC`, the inhibition is 27.7%.

For the compound `Cc1ccc(-c2c(C(=O)O)nnn2-c2nonc2N)cc1`, the inhibition is 3.35%.

As to `O=C(NCc1ccco1)c1ccc2c(c1)C(=O)N(Cc1cccnc1)C2=O`, the inhibition was -3.01%.

As for `COc1cccc(CN2CCN3C(=O)[C@H]4CCCN4C(=O)[C@H]3C2)c1`, the inhibition is -17.2%.

As to `Cn1c(=NC(=O)COc2ccccc2)sc2cc(S(C)(=O)=O)ccc21`, the inhibition is 52.2% (active).

In the case of `COc1ccc2[nH]c3c(c2c1)CCOC31CCN(C(=O)CC2(CC(=O)O)CCCC2)CC1`, the inhibition is -10.7%.

Consider `O=C(Nc1cncc(-c2ccncc2)c1)C1COc2cc3ccccc3cc2O1` (stereo not drawn), for which the inhibition was 3.75%.

Turning to `Cc1ccc(C2CC(c3ccc(Br)cc3)=NN2C(=O)CSc2nnc(CNC(=O)COc3ccccc3)n2C)cc1` (stereo not drawn), the inhibition was -9.25%.

In the case of `CCOc1ccc(CN2CCCN(C)CC2)cc1`, the inhibition is 60.4% (active).

Regarding `COc1cc(CN2CCC(O)CC2)cc(OC)c1OC`, the inhibition was 20.4%.

Consider `CC(=O)NS(=O)(=O)c1ccc(-c2ccc(C=C(C#N)C#N)o2)cc1`, for which the inhibition is 64.8% (active).

Take `CCCCCCOC(=O)c1ccc(-c2ccc(-c3ccc(C(=O)OCCCCCC)cc3)cc2)cc1`: the inhibition was 14.5%.

As to `COc1ccc(C2=NN(c3nc(-c4ccccc4)c4cc(Cl)ccc4n3)C(c3ccc([N+](=O)[O-])cc3)C2)cc1` (stereo not drawn), the inhibition is -4.92%.

Regarding `COc1cc(CNC(C)(C)C)ccc1OCCO`, the inhibition was -1.33%.

Take `COc1ccc(CN2CCN(Cc3ccccc3C)CC2)c(OC)c1OC`: the inhibition was 56.1% (active).

As for `CSc1ccccc1NC(=O)c1cc2nc(-c3ccc(Br)cc3)cc(C(F)(F)F)n2n1`, the inhibition was -5.34%.

`O=C(OCCN1CCOCC1)c1c(Cl)nc2sccn12`: the inhibition is 68.3% (active).

In the case of `COC(=O)C(C)CN1CCN(Cc2ccc3c(c2)OCO3)CC1` (stereo not drawn), the inhibition was 78.9% (active).

In the case of `Cn1c(-c2ccccc2)cnc1NCc1cccc(F)c1`, the inhibition was 38%.

On to `N#Cc1ccc(-c2cccnc2)nc1SCC(=O)c1ccc(Cl)cc1`, for which the inhibition was -7.18%.

`Cc1ccc(NC(=O)C2C3C=CC4(O3)C2C(=O)N(C2CCCCCCC2)C4C(=O)NC2CCCCC2)cc1Cl` (stereo not drawn): the inhibition is -0.34%.

In the case of `COCCN(CCOC)C(=O)CSc1nnc2nc(C)cc(C)n12`, the inhibition was 9.62%.

For `O=C1NC(=O)N(c2ccccc2F)C(=O)/C1=C\c1ccco1`, the inhibition was 40%.

For the compound `COc1ccccc1N1C(=O)c2ccc(C(=O)NN3C(=O)c4ccccc4C3=O)cc2C1=O`, the inhibition was 11.1%.

Regarding `O=C(Nc1cccc(Br)c1)N1CCC(CN2CCCC2)CC1`, the inhibition is 5.45%.

`COc1ccc(CNC(=O)CC(C)C)cc1`: the inhibition was 4.41%.

Turning to `CC1=C(C#N)C(=O)NC(=O)/C1=C\c1ccc(-c2cccc(Cl)c2)o1`, the inhibition was -5.17%.

In the case of `CCCCNc1ncnc2c1[nH]c1ccc(F)cc12`, the inhibition was 18%.

In the case of `OCCC1CN(Cc2ccc(F)c(F)c2)CCN1C1CCCC1` (stereo not drawn), the inhibition was -7.36%.

`COc1cc(CN(CCCN(C)C)CCCN(C)C)cc(OC)c1`: the inhibition was 45.5%.

As for `Cc1ccc(Nc2nc3nonc3nc2N2CCN(C(=O)c3ccccc3)CC2)cc1Cl`, the inhibition was 2.8%.

For the compound `CC(C)CCN1CCNC(=O)C1CC(=O)N1CCCO1` (stereo not drawn), the inhibition was 1.48%.

On to `COc1ccccc1/C=C/CN1CCN(C)CC1`, for which the inhibition was 44.2%.

Take `N#Cc1ccc(NC(=O)c2ccccc2C(=O)O)cc1`: the inhibition is 4.7%.

Regarding `C=CCc1ccccc1OCCN1CCNCC1`, the inhibition is 26.5%.

With `O=C(CN1CCSCC1)N/N=C/c1ccc(Cl)cc1`, the inhibition is 17.4%.

`CC1=C(C(=O)OC2CCCC2)C(c2ccc(C)o2)C2=C(CCCC2=O)N1` (stereo not drawn): the inhibition is 2.33%.

`COC(=O)Oc1c([N+](=O)[O-])cc2oc(=O)sc2c1[N+](=O)[O-]`: the inhibition was 59.1% (active).

Take `COc1cc(NC(=O)CSc2nnc(-c3ccoc3C)n2CC(C)C)cc(OC)c1`: the inhibition is 9.5%.

In the case of `Cc1ccc(-c2c(C(=O)Nc3cccc(O)c3)oc(=O)c3ccccc23)cc1`, the inhibition was 26.8%.

As for `O=C(CNCCC1=CCCCC1)Nc1ccc(N2CCCC2)cc1`, the inhibition is 10.5%.

Regarding `CC(=O)Oc1cccc(N2C(=O)c3cccnc3C2=O)c1`, the inhibition was 38.1%.

On to `O=C(NCC(c1cccnc1)N1CCOCC1)c1ccc(F)cc1` (stereo not drawn), for which the inhibition was -7.05%.

Consider `CCOc1ccccc1CN1CCN(Cc2cccnc2)CC1CCO` (stereo not drawn), for which the inhibition was 8.25%.

Turning to `COc1ccccc1N1CCN(C2CCN(Cc3ccccc3[N+](=O)[O-])CC2)CC1`, the inhibition is -2.11%.

In the case of `CCCNCc1nc(-c2ccc(OC)c(OC)c2)no1`, the inhibition is 11.7%.

For `COc1cc(/C=C2/SC(=S)N(C(CCSC)C(=O)O)C2=O)ccc1O` (stereo not drawn), the inhibition was 15.5%.

Turning to `CC1(C)CC(=O)C2=C(C1)N(c1cccc(Cl)c1Cl)C1=C(C(=O)CC(C)(C)C1)C2c1ccc(F)c(Br)c1`, the inhibition was -2.02%.

In the case of `c1ccc(CN2CCC(N=C3NN=C(c4ccc5c(c4)OCCO5)CS3)CC2)cc1`, the inhibition is -10.7%.

`Fc1ccc(-c2cccc3ccc(N4CCN(c5ncccn5)CC4)nc23)cc1`: the inhibition is 2.86%.

For `O=c1c2ccccc2ncn1CCCCOc1ccccc1F`, the inhibition is 52.4% (active).

Consider `CNC(=O)/C(C#N)=C/c1cn(CC(=O)NCCOC)c2ccccc12`, for which the inhibition was 5.66%.

For `COc1ccc(/C(C)=N/N)cc1CN1CCCCC1`, the inhibition is -0.23%.

For `CCCn1c(C)cc(-c2csc(NC(=O)Cc3ccsc3)n2)c1C`, the inhibition was 73.1% (active).

Turning to `CCN1CCN(CCOCCOc2ccccc2OCc2ccccc2)CC1`, the inhibition is 80.8% (active).

On to `COC(=O)CCS(=O)(=O)c1ccc(C(=O)O)cc1N`, for which the inhibition is -6.29%.

Consider `Cc1ccc(C(C)C)c(OCC#CCN2CCNCC2)c1`, for which the inhibition was 77.2% (active).

Take `CC(c1ccccn1)N(CCN(C)C)C(=S)Nc1ccccc1F` (stereo not drawn): the inhibition was 58% (active).

For `COc1cccc(CN2CCN(C(=O)c3ccccc3F)CC2)c1`, the inhibition was 56.7% (active).
